# According to PubChem BioAssay AID1508602 (The Scripps Research Institute Molecular Screening Center, 2020):
# Values joined by “and” are separate entries in the source; they are usually repeats but may differ in a detail not shown here. Equal values may be shown once. Screen size: about 650,000 compounds; about 6,800 (1%) were called active. Rule as the data show it: active = activation above about 4.9%; inactive = the rest. Shown is part of a subset that was picked to be rich in actives. Where a structure was tested more than once in an assay, its records may differ in their call.
# Target: G-protein coupled receptor 151 (Homo sapiens) (UniProt Q8TDV0)
# Sequence (Q8TDV0 whole entry, looked up): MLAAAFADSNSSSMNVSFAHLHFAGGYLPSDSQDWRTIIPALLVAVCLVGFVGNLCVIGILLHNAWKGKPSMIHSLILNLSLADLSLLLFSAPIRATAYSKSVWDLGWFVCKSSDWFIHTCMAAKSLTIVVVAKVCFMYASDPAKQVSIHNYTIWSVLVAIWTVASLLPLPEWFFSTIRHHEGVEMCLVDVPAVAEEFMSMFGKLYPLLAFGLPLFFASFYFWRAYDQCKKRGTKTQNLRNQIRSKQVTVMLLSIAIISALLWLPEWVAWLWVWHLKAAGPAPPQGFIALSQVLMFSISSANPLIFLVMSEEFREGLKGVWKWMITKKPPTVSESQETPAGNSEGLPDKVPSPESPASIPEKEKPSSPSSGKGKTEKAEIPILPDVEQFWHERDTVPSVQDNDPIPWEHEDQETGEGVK
# Assay: activates the human receptor GPR151, primary screen, cell-based, PathHunter beta-arrestin, luminescence (AID 1508602);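 also: 0% = median of compound wells and 100% = cells with positive control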
# Details: PathHunter beta-arrestin GPR151 cells, at 11.2 µM, stronger effect = higher value
row,Compound,activation
1,COc1ccc(C2(C(=O)Nc3ccc(C(=O)NCc4ccccc4)cc3)CCOCC2)cc1,0.34% (inactive)
2,O=C(NNC1=NCCCCC1)c1ccc([N+](=O)[O-])cc1,4.83% (inactive)
3,Cc1ccc(C)c(OCCOCCNCCN)c1C,0.982% (inactive)
4,Cc1cc(=O)[nH]c(SCC(=O)Nc2cccc3ccccc23)n1,15.8% (active)
5,CSc1nnc2n(/N=C/c3ccc(F)cc3)cnn12,-3.69% (inactive)
6,COc1ccc(N2CCN(C(CNS(=O)(=O)c3c(C)cc(C)cc3C)c3cccnc3)CC2)cc1 (stereo unspecified),0.0567% (inactive)
7,CCOC(=O)C1=C(C)N(Cc2ccco2)C(=O)C1(NC(=O)c1ccccc1)C(F)(F)F (stereo unspecified),0.126% (inactive)
8,COc1ccc(C2C(C#N)=C(N)Oc3c2c(C)nn3-c2ccccc2)cc1 (stereo unspecified),8.46% (active)
9,O=C(Nc1ccc(-c2ccncc2)cn1)C1COc2ccccc2O1 (stereo unspecified),-2.03% (inactive)
10,O=C(c1cccc(NS(=O)(=O)c2ccc(Cl)cc2)c1)N1CCCC1,-1.72% (inactive)
11,Cc1ccc(S(=O)(=O)Cn2nnnc2CN2CCN(c3ccccc3F)CC2)cc1,8.05% (active)
12,CCCC(=O)Oc1ccc2c(-c3ccccc3)cc(=O)oc2c1,1.03% (inactive)
13,CC(=O)c1ccc(NC(=O)c2ccc(CN(c3ccc(C)c(C)c3)S(C)(=O)=O)cc2)cc1,5.09% (active)
14,CCOc1ccc(NC(=O)N(CC(C)C)CC(C)C)cc1,-1.58% (inactive)
15,C1CCC(Nc2nc3nonc3nc2NC2CCCCC2)CC1,-0.129% (inactive)
16,Cc1cc2[nH]c(=O)c(=O)[nH]c2cc1S(=O)(=O)Nc1ccc(Br)cc1F,1.29% (inactive)
17,CCn1c(NCCO)nc2ccccc21,1.96% (inactive)
18,O=C(N/N=C/c1ccc([N+](=O)[O-])cc1)c1cccc(I)c1,-0.236% (inactive)
19,CCOc1ccc(NC(=O)N2CCC(N(C)CCC(C)C)CC2)cc1,-0.0877% (inactive)
20,O=C(CCc1nc2ccccc2[nH]1)N1CCC2(CC1)OCc1cc(Cl)ccc1O2,-0.0529% (inactive)
21,O=C(Cn1nnc2ccccc21)N/N=C/c1c(O)ccc2ccccc12,5.7% (active)

row,Compound,activation
1,CSC1=C(C#N)C(c2ccc(Cl)cc2Cl)CC(=O)N1 (stereo unspecified),-1.96% (inactive)
2,CCOCCc1nnc(NC(=O)CC(C)(C)C)s1,-0.508% (inactive)
3,CCOc1ccc(/C(O)=C2/C(=O)C(=O)N(CCN(CC)CC)C2c2ccc(C)cc2)c(C)c1 (stereo unspecified),0.496% (inactive)
4,CC1=C(C(N)=O)C(c2ccc(F)cc2)n2nc(CCCO)nc2N1 (stereo unspecified),0.25% (inactive)
5,COC(Cn1c(=S)[nH]c2cc3ccccc3cc2c1=O)OC,0.597% (inactive)
6,COc1ccc(N2C(=O)C(=O)/C(=C(/O)c3ccccc3)C2c2ccc(Cl)cc2)cc1 (stereo unspecified),-0.225% (inactive)
7,COc1ccc(C2(NC(=O)CCn3cnc4sc(C)c(C)c4c3=O)CCCCC2)cc1,4.94% (active)
8,CNC(=O)Cn1ncc2c3ccccc3n(Cc3ccccc3)c2c1=O,0.452% (inactive)
9,CCc1nnc2n1N(C(C)=O)C(c1ccc3c(c1)CCCC3)=C(C(C)=O)S2,8.6% (active)
10,CC(C)CC(NS(=O)(=O)c1ccc2c(c1)oc(=O)n2C)C(=O)N1CCC(C)CC1 (stereo unspecified),-0.109% (inactive)
11,COc1ccccc1NC(=O)c1c(NCc2cccs2)sc2c1CCCC2,1.25% (inactive)
12,NC(=S)N/N=C/c1ccc([N+](=O)[O-])cc1,-0.328% (inactive) and 5.02% (active)
13,CCCCOc1ccccc1CNCC,6.95% (active)
14,O=C(/C=C/c1ccccc1)c1ccc(O[C@@H]2O[C@H](CO)[C@@H](O)[C@H](O)[C@H]2O)cc1O,0.684% (inactive)
15,O=C(NCCN1CCOCC1)c1cncc(-c2ccccc2)c1,-0.0692% (inactive)
16,CC(C)=CCC/C(C)=C/C=N/Nc1ccc(S(N)(=O)=O)cc1[N+](=O)[O-],1% (inactive)
17,O=C(Nc1cc(Cl)cc(Cl)c1)c1ccc(F)c(S(=O)(=O)NCc2ccco2)c1,0.664% (inactive)
18,Brc1ccc(-c2cc(-c3ccccc3)c3cc(Br)ccc3n2)cc1,1.18% (inactive)
19,CC(O)Cn1c(N(C)C)nc2c1c(=O)[nH]c(=O)n2C (stereo unspecified),-0.989% (inactive)
20,CCCCN1C(=O)S/C(=C\c2ccc(O)c([N+](=O)[O-])c2)C1=O,-1.5% (inactive)
21,COc1cccc(CC(=O)N2CCc3nc(COc4ccccc4)c4c(c3C2)CO[C@@H](C)C4)c1,4.35% (inactive)

row,Compound,activation
1,O=c1cc(-c2cc3cc(Cl)ccc3oc2=O)c2ccc(O)cc2o1,-0.104% (inactive)
2,N#CCCCSc1nnc(-c2ccc(C#N)cc2)o1,-0.162% (inactive)
3,COc1ccc(O)c(C(=O)/C=C/c2ccc(F)cc2)c1,-1.75% (inactive)
4,OCCC1CN(Cc2ccc3cc(F)ccc3n2)CCN1C1CCCC1 (stereo unspecified),9.5% (active)
5,Cc1cccc(-n2nc3c(c2NC(=O)CCC2CCCC2)CS(=O)(=O)C3)c1C,-0.834% (inactive)
6,Cc1ccc(C2=NC(c3cc(Br)ccc3F)NC(c3cc(Cl)ccc3O)C2)cc1 (stereo unspecified),10.7% (active)
7,NCCCC[C@@H]1NC(=O)[C@H]2CN(C(=O)OCc3ccccc3)CCN2C1=O,-0.551% (inactive)
8,COc1ccccc1NC(=O)CSc1nnc(-c2ccc(O)cc2)o1,-0.782% (inactive)
9,COc1ccccc1N1CCN(c2ncnc3sc(C(=O)Nc4ccc5c(c4)OCCO5)c(C)c23)CC1,-0.8% (inactive)
10,CSc1ccc2nc(NC(=O)c3ccccc3Cl)sc2c1,-0.347% (inactive)
11,CCOc1ccc(NC(=O)Nc2ccc(N(C)C(C)=O)cc2)cc1,6.4% (active)
12,CCOc1ccc(N2C(=O)C3C4C=CC(C5CC45)C3C2=O)cc1 (stereo unspecified),-1.25% (inactive)
13,CC(C)Nc1cc(N2CCC3(CC2)OCCO3)c2noc3c2c1C(=O)c1ccccc1-3,3.8% (inactive)
14,O=C(Cn1c(=O)n(Cc2ccc3c(c2)OCO3)c(=O)c2cccnc21)Nc1ccc(F)cc1,-0.979% (inactive)
15,O=C(C1CCCN1S(=O)(=O)c1ccc(Cl)cc1)N1CCCc2ccccc21 (stereo unspecified),-1.26% (inactive)
16,CCC(=O)Nc1cc(-c2ccco2)nn1-c1nc(CC)cc(=O)[nH]1,-0.772% (inactive)
17,CCC(=O)NC(c1nnc2n1CCN(Cc1ccc3cccnc3c1)CC2)C(C)C (stereo unspecified),0.149% (inactive)
18,COC1(C(F)(F)F)NC(=O)N(c2ccccc2)C1=O (stereo unspecified),-1.06% (inactive)
19,CCCOc1ccc([N+](=O)[O-])cc1C1NC(=S)NC(C)=C1C(=O)OC (stereo unspecified),-1.65% (inactive)
